hcDAF12 agonist: activates DAF-12 receptor from parasite H. contortus; HEK293 hcDAF-12 lit1-tk-luc reporter, luminescence; 0% DMSO, 100% Δ7-dafachronic acid; activation, % at 6.8 µM; 1.4% of 370,000 active;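 active = activation above the mean of all tested compounds plus 3 SD, cut at about 5.5% in these data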;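 note: 100% = response to 3 µM Δ7-dafachronic acid high control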
hgDAF12 agonist: hgDAF-12 agonism, primary luciferase screen; activation, % at 6.8 µM; AID 687014; HEK293 GAL4-hgDAF12 UAS-luciferase reporter, agonist luminescence; normalized to butyrate control; 1.8% of 370,000 active;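 active = activation above a cutoff set at the mean of all screened compounds plus 3 SD, cut at about 10% in these data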;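 note: 0% = DMSO wells and 100% = sodium butyrate wells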
DAX1 inh-1: NR0B1 (DAX1) inhibition | HEK293 Gal4-DAX1 luciferase reporter, luminescence | inhibition, % at 6.75 µM | 0.99% of 340,000 active | AID 504766;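 active = inhibition above the mean over all tested compounds plus 3 SD, cut at about 4.2% in these data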;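 note: 0% = DAX1-transfected cells with DMSO and 100% = empty-vector control cells with DMSO; inhibition shows as a rise in luminescence from relieved DAX1 repression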
Target sequence (P51843 207-470 limits assumed): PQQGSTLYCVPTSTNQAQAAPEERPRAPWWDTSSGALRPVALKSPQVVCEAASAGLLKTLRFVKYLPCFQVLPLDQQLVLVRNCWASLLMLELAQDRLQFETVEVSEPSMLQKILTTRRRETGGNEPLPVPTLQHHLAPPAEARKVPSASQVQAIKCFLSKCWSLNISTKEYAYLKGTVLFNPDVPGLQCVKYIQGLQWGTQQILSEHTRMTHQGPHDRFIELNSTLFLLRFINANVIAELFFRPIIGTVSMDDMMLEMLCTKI
ssDAF12 agonist: activates DAF-12 receptor from parasite S. stercoralis. HEK293 ssDAF-12/GRIP1 lit1-tk-luc reporter, luminescence; % of 3 µM dafachronic acid response. activation, % at 6.8 µM. 1% of 370,000 active. AID 652126;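 active = activation above the mean over all tested compounds plus 3 SD, cut at about 0.9% in these data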;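 note: 0% = DMSO-only wells and 100% = 3 µM delta7-dafachronic acid wells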
DAX1 inh-2: blocks DAX1 repression of SF-1 activated StAR promoter. HEK293T StAR-luciferase reporter, SF-1/DAX-1 repression relief. inhibition, % at 6.8 µM. 1.1% of 370,000 active;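 active = inhibition above the mean over all tested compounds plus 3 SD, cut at about 3.6% in these data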;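 note: 0% = DAX-1 cells with DMSO and 100% = cells lacking DAX-1 with DMSO; higher inhibition means more luminescence from relief of DAX-1 repression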
* hit, by the source's call; · = not tested or not shown. In the library only some 4.1% were active in any assay of this set; here they are far more common.

SMILES	hcDAF12 agonist	hgDAF12 agonist	DAX1 inh-1	ssDAF12 agonist	DAX1 inh-2
O=C(N/N=C/c1cccs1)c1ccccn1	5	12*	2	0	3
CC(C)c1ccc(N(C(=O)c2ccco2)C(C(=O)NC2CCCC2)c2ccncc2)cc1 (stereo unspecified)	4	10*	1	0	1
CC(=O)C1=C(C)NC(=S)NC1c1ccccc1 (stereo unspecified)	-2	1	·	0	0
CCC(C)C(=O)Nc1nc2ccc(OC)cc2s1 (stereo unspecified)	2	6	·	-1	2
O=C(Nc1ccccc1C(=O)Nc1ccccc1)c1ccccc1F	0	0	0	-1	0
Cc1cc(N2CCN(CC(C)(C)O)C[C@H]2C)ccc1N1CCN(CC(C)(C)O)[C@@H](C)C1	-2	-4	·	-1	0
O=C(N/N=C\c1cccc(OC(=O)c2ccco2)c1)c1ccc2c(c1)OCO2	2	12*	0	0	3
CSc1ccccc1OCc1cc(C(=O)NC(C)Cc2cccc(C)n2)no1 (stereo unspecified)	-4	-2	-1	-2	-2
O=C(NCCN1C(=O)S/C(=C\c2ccc(F)cc2)C1=O)c1cccc(S(=O)(=O)N2CCOCC2)c1	-1	-2	0	-1	0
O=C(Nc1cccc([N+](=O)[O-])c1)c1ccncc1	-2	-2	0	-1	0
NCCCNC(=O)c1ccc(/C=N/O)nc1	-1	0	0	-2	0
NC(=O)c1ccccc1NC(=O)CN1CCOCC1	-1	1	4.3*	-1	0
Cc1cc(F)ccc1NC(=O)c1cc(S(=O)(=O)N2CCc3ccccc32)cn1C	1	-1	0	-1	-1
CC(C)(C)c1nnc(NC(=O)c2ccc3c(c2)OCO3)s1	4	10	3	0	2
CCOc1cc(/C=N/O)ccc1OCc1ccc(C)cc1	0	2	0	-2	0
Cc1cc(C)nc(NC(=O)/C=C/c2ccccc2Cl)n1	-1	2	2	-1	1
COc1ccc2nc(C)cc(SCC(NC(C)=O)C(=O)OC(C)C)c2c1 (stereo unspecified)	-1	0	4.6*	-1	0
CCCCCCOc1ccc(C(CC(N)=O)C(=O)O)cc1 (stereo unspecified)	-1	-2	4.4*	0	0
COc1ccc(NC(=O)C2CCN(S(=O)(=O)c3cccc4nonc34)CC2)c(OC)c1	0	0	1	-2	0
COc1ccc(/C=N/Nc2ccc(C(=O)O)cc2)cc1Br	4	4	-2	-1	4.0*
CC(C)C(=O)N1CCC(Oc2cccnc2)CC1	0	-3	·	-1	0
Cn1nc(-c2ccccc2)nc1-c1ccccc1	6.3*	9	2	1	1
CC(C)c1ccc(NC(=O)N(CCc2nc3ccccc3[nH]2)C2CCCC2)cc1	3	0	1	0.9*	0
CC(C)C1NC(=S)N(C2CCCCC2)C1=O (stereo unspecified)	-1	2	0	1.2*	0
COC(=O)c1cccc(NC(=O)c2cc3ccccc3o2)c1	3	12*	-1	0	2
SMILES	hcDAF12 agonist	hgDAF12 agonist	DAX1 inh-1	ssDAF12 agonist	DAX1 inh-2
CC1(c2ccccc2Cl)NC(=O)N(CC(=O)Nc2ccc(N3CCCCC3)cc2)C1=O (stereo unspecified)	-1	1	1	-1	-1
Cc1cc(-c2nc3ncccc3o2)ccc1NC(=O)CC(C)C	3	2	-1	-1	3.9*
N#CC1CCN(C(=O)c2ccc3c(Cl)c4c(nc3c2)CCCC4)CC1	-2	2	1	-1	4.4*
O=C(NCCc1ccccc1)C1CCN(C(=O)c2ccc([N+](=O)[O-])cc2)CC1	1	5	0	0.9*	-1
O=C(C1CCC(=O)N(C2CC2)C1)N(CCO)Cc1ccccc1 (stereo unspecified)	2	2	1	-1	0
Nc1nc(COC(=O)c2ccco2)nc(Nc2ccccc2)n1	-1	3	4	-1	2
CC(C)c1nnc(NC(=O)C2CCN(S(=O)(=O)c3ccc(-n4cnnn4)cc3)CC2)s1	0	0	2	-2	0
Cc1cccc(NC(=O)CSc2nnc3ccc(-c4cccnc4)nn23)c1	-1	0	0	0	0
O=C(COC(=O)c1ccc(Br)o1)NCC(=O)Nc1ccc(F)cc1	-2	5	-1	-1	3
Brc1ccccc1Cn1nnc(-c2ccc(N3CCOCC3)cc2)n1	-2	6	·	-1	-1
CC(=O)c1ccc(N2C(=NC(=O)COc3ccccc3)SC3CS(=O)(=O)CC32)cc1 (stereo unspecified)	2	2	5.5*	-1	0
NC(=O)C1(N2CCCCC2)CCN(S(=O)(=O)c2ccc(Cl)s2)CC1	2	3	0	-1	0
CCOc1ccc(CCNC(=O)c2cc(C)nn2-c2ccccc2)cc1	-2	-1	1	0	-1
CCN1CCN(c2cc(C)c3cc(NC(=O)c4ccc5c(c4)OCO5)ccc3n2)CC1	-2	5	0	-1	0
O=C(NC1CCCCC1)C1c2ccccc2OCC(=O)N1Cc1ccco1 (stereo unspecified)	-1	1	·	-1	4.4*
COc1ccccc1CNC(=O)COC(=O)c1cccc(-n2cnnn2)c1	-1	-1	1	-1	0
COc1cc2c(cc1NC(=O)C(C)N1CCN(S(=O)(=O)c3ccccc3[N+](=O)[O-])CC1)oc1ccccc12 (stereo unspecified)	6.0*	4	1	1	1
CCn1cc(Br)c(C(=O)Nc2ccc(OC)cc2)n1	0	1	0	-1	1
COC(=O)c1ccc2nc(NC(=O)CSCC(=O)OCC(=O)c3ccccc3)sc2c1	4	13*	3	0	2
CC(=O)Nc1ccc2nc(C3CC3)n(Cc3ccc(Cl)cc3)c(=O)c2c1	2	8	4	0	3
CCC[C@H]1[C@@H](NC(=O)c2cccc(C)c2)CC[C@@]23CCCN2C(=O)CCC[C@@H]13	-2	-3	·	-2	·
C#CCSc1ncc(-c2ccccc2)cn1	4	13*	1	1.9*	1
O=C(Nc1ccccc1)C1CCCCC1	-1	0	0	-1	0
Cc1ccc(NC(=O)c2cc3ccccc3o2)cc1S(=O)(=O)N(C)C	3	11*	3	0	1
O=C(Nc1nnc(-c2ccco2)o1)C1CC1	6.4*	0	0	-1	0
CC(C)c1nnc(NC(=O)c2sc3ccccc3c2Cl)s1	5.9*	10	3	0	1
Cc1ccc(C(=O)NCc2ccc3c(c2)CCO3)cc1C	-2	4	2	-2	1
CCOc1ccc(C2N(c3cc(Cl)ccc3OC)C(=O)C3CCCN32)cc1OC (stereo unspecified)	-2	1	5.4*	-2	1
COc1ccc2cc3c(N)nn(C(=O)Cc4c[nH]c5ccccc45)c3nc2c1	-3	14*	-1	-2	0
COC(=O)c1ccc2nc(-c3ccco3)c(Cc3ccccc3C(F)(F)F)n2c1	-1	-5	·	-1	-1

Bioassay records as filed in PubChem BioAssay.
